The text below walks through data of PubChem BioAssay AID589 (National Center for Advancing Translational Sciences (NCATS), 2007).

“And” between values parts separate entries of the source, which are not always exact repeats. Equal entries are not always repeated. Out of some 59,000 compounds screened, about 6,200 (11%) were called active. Roughly 9% stayed inconclusive and do not appear here. Cut-off read from the data, not from the text of the source: active = max dye-equivalent concentration above about 10 nM; inconclusive = mostly about 1.1 nM to 9.6 nM; inactive = weaker than that. Shown is part of a subset that was picked to be rich in actives.

This experiment is described as follows: qHTS Assay for Spectroscopic Profiling in 4-MU Spectral Region. The following applies: compound autofluorescence, 340/450 nm, 4-MU equivalents; hits give high values. In a few lines: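 Compounds in 100 mM Tris, pH 8.0, sat 15 min at room temperature before fluorescence was read at 340 nm excitation/450 nm emission; a per-plate six-point 4-MU standard curve converted signals to dye-equivalent concentration at each compound concentration.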
Background: In qHTS, concentration-response curves come from the screen itself.
On to `O=C(CSc1nnc(-c2ccco2)n1CC1CCCO1)c1ccccc1` (stereo not given), for which the max dye-equivalent concentration result was “inactive”. Under `CCCNS(=O)(=O)c1ccc2c(c1)CCCN2C(C)=O` stands “inactive”; under `COc1cccc(N2C(=O)CC(N3CCN(S(=O)(=O)c4ccccc4)CC3)C2=O)c1` (stereo not given), “inactive”; under `CN1C(=O)c2ccc(NC(=O)C3CCCCC3)cc2C1=O`, 2.3e-07 M (active). Under `COc1ccc(OC)c(S(=O)(=O)Nc2ccccc2F)c1` stands 6.6e-08 M (active); under `CCOC(=O)CCCNC(=O)CN1C(=O)NC(CCc2ccccc2)C1=O` (stereo not given), “inactive”.

`COc1c(C)c2c(c(O)c1C/C=C(\C)CCC(=O)O)C(=O)OC2`: the max dye-equivalent concentration is 7e-08 M (active) and 1.5e-08 M (active). As for `O=C(Nc1ccc2c(c1)nc1n2CCCCC1)c1cc(S(=O)(=O)N2CCOCC2)ccc1Cl`, the entry is “inactive”; as for `O=C(Cn1c(=O)sc2ccccc21)Nc1ccc2c(c1)OCCO2`, “inactive”. Under `COc1ccc(-c2nnc(SC(C)C#N)o2)cc1` (stereo not given) stands “inactive”. As for `CC(=O)c1cc(-c2ccccc2)[nH]c1N1CCCC1`, the entry is “inactive”. As to `C[C@H]1O[C@@H](CC(=O)O)Cc2c1c(O)c1c(O)cc(-c3cc(=O)c4c(=O)c5c(c(=O)c=4c3=O)C[C@H](CC(=O)O)O[C@@H]5C)c(O)c1c2O`, the max dye-equivalent concentration entry was “inactive”.

Consider `CCS(=O)(=O)N1CCC(C(=O)N2CCN(c3ccccc3)CC2)CC1`, for which the max dye-equivalent concentration result was “inactive”. Under `CC(C)c1ccc(-c2nn[nH]n2)cc1` stands “inactive”; under `CCN1C(=O)/C(=C\N2CCN(c3cccc(Cl)c3)CC2)SC1=S`, “inactive”; under `CCOC(=O)CC1=CC(=O)Nc2ccccc2N1`, “inactive”. As for `O=S(=O)(c1cccs1)N1CCN(Cc2ccccc2)CC1`, the entry is “inactive”; as for `O=c1oc2cc(O)ccc2cc1-c1ccc(F)cc1`, 9.5e-08 M (active).

For the molecule `CCCSc1nc2c(c(=O)[nH]c(=O)n2C)n1CCc1ccccc1`, the max dye-equivalent concentration result was “inactive”. Under `Cc1ccc(Oc2nc3ccccc3n3c(C)nnc23)cc1` stands “inactive”. Under `O=C1CC2(CCCCC2)Oc2ccc(OCC(=O)N3CCOCC3)cc21` stands 1.2e-06 M (active); under `Cn1cc(-c2nc3cnc(N4CCNCC4)nc3n(CCc3ccccc3)c2=O)c2ccccc21`, “inactive”; under `CCSc1nc(C)nc2c1oc1ccccc12`, “inactive”. As for `COc1ccccc1-c1cc(C(=O)NCCCn2ccnc2)no1`, the entry is “inactive”; as for `COC(=O)c1cc(NC(=O)CN2CCC(C(N)=O)(N3CCCCC3)CC2)cc(C(=O)OC)c1`, “inactive”; as for `CN1C(=O)c2ccc(NC(=O)c3c(F)c(F)c(F)c(F)c3F)cc2C1=O`, 9.8e-08 M (active). For the molecule `C=C(Br)Cn1c(CCCC)nc2ccccc21`, the max dye-equivalent concentration entry was “inactive”.

`O=C(O)c1cccc(S(=O)(=O)NCCO)c1`: the max dye-equivalent concentration result is “inactive”. With `COc1ccc(C(CNC(=O)c2cccnc2SC)N2CCOCC2)cc1` (stereo not given), the max dye-equivalent concentration result was “inactive”. As for `CC(NC(=O)CSc1nc2c(cc1C#N)CN(C)CC2)c1ccccc1` (stereo not given), the figure is 2.2e-08 M (active); as for `CCOC(=O)Nc1ccc2c(c1)N(C(=O)CN1CCN3CCCC3C1)c1ccccc1CC2` (stereo not given), “inactive”; as for `Cn1c(CC(=O)Nc2ccccc2)nnc1SCC(=O)c1ccccc1`, “inactive”.

Take `CCOC(=O)CCc1c(C)c(C#N)c2[nH]c3ccccc3n2c1=O`: the max dye-equivalent concentration is 5.3e-06 M (active). As for `CCOC(=O)N1CCN(CC(=O)Nc2cc(C)nn2-c2nc3ccccc3s2)CC1`, the entry is “inactive”; as for `COc1ccccc1N(CC(=O)N1CCCCC1)S(=O)(=O)c1ccccc1`, “inactive”. In the case of `CCOC(=O)N1CCC(NC(=O)CN2C(=O)COc3ccc(C(C)(C)C)cc32)CC1`, the max dye-equivalent concentration result was “inactive”. On to `COc1ccccc1NC(=O)C1=C(C)Nc2ncnn2C1c1ccc(C)o1` (stereo not given), for which the max dye-equivalent concentration entry is “inactive”. On to `COC(=O)c1cc(C(=O)OC)cc(N2C(=O)CC(N3CCN(c4ccccc4)CC3)C2=O)c1` (stereo not given), for which the max dye-equivalent concentration entry is “inactive”. As for `CCCCn1c(CN2CCN(CCO)CC2)nc2ccccc21`, the entry is “inactive”. As to `Cc1cccc(Cn2c(SCCO)nc3c2c(=O)n(C)c(=O)n3C)c1`, the max dye-equivalent concentration result is “inactive”. For `Cc1ccc(S(=O)(=O)N2CCCC2C(=O)NCc2ccco2)cc1` (stereo not given), the max dye-equivalent concentration result was “inactive”. As for `CNC(=O)Nc1cc(C(C)(C)C)no1`, the max dye-equivalent concentration entry was “inactive”. Under `CCOC(=O)CSc1nc2c(c(=O)n(Cc3ccccc3Cl)c(=O)n2C)n1C` stands “inactive”. As for `CCn1c(CSc2nncn2-c2ccc(OC)cc2)nc2cc(S(=O)(=O)N(C)C)ccc21`, the entry is “inactive”; as for `Cc1cccc(N(CC(O)CN(C)C)S(=O)(=O)c2ccccc2)c1` (stereo not given), “inactive”; as for `CCNS(=O)(=O)c1ccc(NC(=O)Nc2cccc(C(F)(F)F)c2)cc1`, “inactive”. Under `O=C(O)c1ccc(C(=O)c2ccccc2C(=O)O)cc1C(=O)O` stands “inactive”; under `CC(=O)OCC(=O)[C@@]1(O)CC[C@@H]2[C@H]3CCC4=CC(=O)C=C[C@]4(C)[C@]3(F)[C@@H](O)C[C@@]21C`, “inactive”; under `O=C(Nc1ccc(F)cc1)c1cccnc1N1CCOCC1`, “inactive”.

On to `Cc1ccc(C(=O)CS(C)(=O)=O)cc1`, for which the max dye-equivalent concentration is 2e-08 M (active). Under `COc1cccc(-c2nc(S(=O)(=O)c3ccccc3)c(N3CCOCC3)o2)c1` stands “inactive”; under `CC(=O)Nc1ccc(N2CCOCC2)c(C(=O)Nc2cccc(C)c2)c1`, “inactive”. Under `Cc1c(C(=O)N2CCOCC2)[nH]c2ccc(OCc3ccccc3)cc12` stands “inactive”; under `COc1ccc2nc(NC(=O)c3ccc(Br)s3)sc2c1`, 4.6e-07 M (active); under `CCOC(=O)NCc1ccc2c(c1)OCO2`, “inactive”.

On to `Cc1c(C)c2cc3c4c(oc3c(C)c2oc1=O)CCCC4`, for which the max dye-equivalent concentration was 3e-08 M (active).

For the molecule `Clc1ccccc1-c1cc(NCCN2CCOCC2)ncn1`, the max dye-equivalent concentration result is “inactive”. Under `O=C(OCc1cc2ccccc2[nH]c1=O)c1cccnc1` stands “inactive”. With `CCc1nc2ccccc2n(CCOCCOCCn2c(=O)c(CC)nc3ccccc32)c1=O`, the max dye-equivalent concentration is 3.4e-08 M (active).

In the case of `COc1cc(C(=O)Nc2oc(-c3ccccc3)c(-c3ccccc3)c2C#N)cc(OC)c1OC`, the max dye-equivalent concentration is 1.1e-08 M (active). As for `COC(=O)[C@@H](NC(=O)NCc1cccc(OC)c1)C(C)C`, the entry is “inactive”. As for `O=C(c1cccs1)N1CCN(C(=O)N2CCOCC2)CC1`, the entry is “inactive”; as for `COc1ccccc1CNC(=O)CCn1c(=O)sc2ccccc21`, “inactive”. Take `NC(=O)CSC1=Nc2ccccc2C2=NC(CCC(=O)NCc3ccc(F)cc3)C(=O)N12` (stereo not given): the max dye-equivalent concentration was 4.6e-07 M (active). As for `CN1CCN(c2ncncc2-c2ccc(C(=O)N(C)C)cc2)CC1`, the entry is “inactive”.

Turning to `C=CCN(c1ccc(C(N)=O)cc1)S(C)(=O)=O`, the max dye-equivalent concentration entry is “inactive”. Under `O=C(Nc1ccccc1-c1nnn(CC(=O)N2CCN(c3ccccc3)CC2)n1)c1cccs1` stands “inactive”. Under `O=C(CC1N=C2c3ccccc3N=C(SCc3ccccc3Cl)N2C1=O)NCc1ccco1` (stereo not given) stands 1.8e-08 M (active). As for `COc1cccc(Oc2ccc(N)cc2)c1`, the entry is “inactive”; as for `CCCC(=O)Nc1ccc2c(c1)nc1n2CCSC1`, “inactive”; as for `CCn1c(=N)n(CC(=O)c2cccc(OC)c2)c2ccccc21`, “inactive”.

With `N#CC1=C(N)C(C#N)(C#N)[C@H](c2ccsc2)[C@H]2COCC=C12`, the max dye-equivalent concentration was 1.3e-08 M (active). As for `CCN(CC)CCCN1C(=O)C(=O)/C(=C(/O)c2c(C)nc3ccccn23)C1c1ccc(C)o1` (stereo not given), the entry is “inactive”. As for `COc1ccc(CNC(=O)c2c(C)cc(=O)oc2C)cc1OC`, the entry is “inactive”; as for `COc1cc(C2C(C#N)=C(C)NC3=C2C(=O)CC(C)(C)C3)ccc1O` (stereo not given), 1.3e-08 M (active). As for `N#CC(C(N)=O)=C1CCC2(CC1)OCCCCO2`, the entry is “inactive”; as for `COc1cc(C2C3C(=O)N(c4ccccc4)C(=O)C3ON2c2ccccc2)ccc1O` (stereo not given), “inactive”; as for `COc1ccc(N2C(=O)CC(N3CCC(C(N)=O)CC3)C2=O)cc1` (stereo not given), “inactive”.

Regarding `COc1c(F)c(F)c(-c2csc(N)n2)c(F)c1F`, the max dye-equivalent concentration is 1.5e-08 M (active). Under `CC(=O)N1CCC2(CC1)CCN(c1ccncc1)CC2` stands “inactive”; under `O=C(Nc1ccccc1)Nc1ccccc1C(=O)NCc1ccco1`, “inactive”.

For the molecule `Cn1nnc(NC(=O)CSc2ncn[nH]2)n1`, the max dye-equivalent concentration result is “inactive”. Under `CC1(CCC(=O)OC2CCCCC2)OCCO1` stands “inactive”. For `CN(CCC#N)c1ncnc2scc(-c3ccccc3)c12`, the max dye-equivalent concentration entry was “inactive”. Under `Cc1cccc(NC(=O)C2CCCN2S(=O)(=O)c2ccc(F)cc2)c1C` (stereo not given) stands “inactive”; under `CC(C)(C)C(=O)CCN1C(=O)C2(OCCO2)c2ccccc21`, “inactive”; under `CCOc1cc(S(=O)(=O)NCc2ccc3c(c2)OCO3)ccc1F`, “inactive”. As for `CCC(c1nnnn1Cc1ccco1)N(CCc1ccccc1)Cc1cc2ccc(OC)cc2[nH]c1=O` (stereo not given), the entry is “inactive”.

In the case of `CCOC(=O)CCc1c(C)c2ccc(OCc3nn[nH]n3)c(C)c2oc1=O`, the max dye-equivalent concentration is 2.4e-08 M (active). For the molecule `COc1ccc2oc(=O)c(C(=O)O)cc2c1`, the max dye-equivalent concentration result was “inactive”. Under `C=CCNc1nnc(SCC(=O)N2CCCCC2)c2ccccc12` stands 1.6e-08 M (active); under `CCOC(=O)N1CCN(CC(=O)c2ccc3c(c2)CCN3)CC1`, 1.2e-08 M (active); under `Cc1cc(C)c2nc3c(c([C@H](O)[C@@H]4CCCCN4)c2c1)CC/C3=C/c1ccc(Cl)cc1`, “inactive”.

In the case of `CN(Cc1ccccc1)c1nc2c(c(=O)[nH]c(=O)n2C)n1CCSc1nc2ccccc2[nH]1`, the max dye-equivalent concentration result is “inactive”. Under `Cc1cc(=O)[nH]c(SCC(=O)N2c3ccccc3CC2C)n1` (stereo not given) stands “inactive”. Under `COC(=O)N1CCC2(CCCN(Cc3ccccc3OC)C2)CC1` stands “inactive”. Under `c1ccc(-c2cn3cccnc3n2)cc1` stands 5.1e-06 M (active); under `Cc1ccc(OCCCC(=O)N2CCOCC2)c(C)c1`, “inactive”; under `O=C(CCN1C(=O)c2ccncc2C1=O)Nc1ccc2c(c1)OCCO2`, “inactive”.

In the case of `NC(=O)C1CCN(C(=O)c2ccc(C(F)(F)F)cc2)CC1`, the max dye-equivalent concentration result was “inactive”. Under `COc1ccccc1CN1CC2(CCN(S(=O)(=O)c3ccccc3)CC2)C1` stands “inactive”; under `CC(=O)Nc1ccc(-c2cn3cccnc3n2)cc1`, 6.1e-06 M (active); under `O=C(Nc1cccc(Cl)c1)OCc1ccccn1`, “inactive”. As for `O=C(COc1cccc(-n2cnnn2)c1)NCCC1=CCCCC1`, the max dye-equivalent concentration entry is “inactive”. Under `C=CCn1c2ccccc2c2nnc(SC(CC)C(=O)Nc3nc(C)c(C(=O)OCC)s3)nc21` (stereo not given) stands 4.6e-08 M (active); under `COCCn1c(-c2ccc(OC)c(OC)c2)nc2ccccc21`, “inactive”; under `COc1ccc(-c2nc(-c3ccccc3)no2)c(OC)c1`, “inactive”. On to `Cc1ccc(-c2noc(CN3CCN(Cc4ccccc4)CC3)n2)cc1`, for which the max dye-equivalent concentration result was “inactive”.

For the molecule `COc1ccc(-n2c(=O)c(-c3cn(C)c4ccccc34)nc3cnc(OC)nc32)cc1`, the max dye-equivalent concentration result was “inactive”.

For `O=C(NC1CCCCC1)N1CCc2[nH]c3ccccc3c2C1`, the max dye-equivalent concentration entry was “inactive”.
